Consider 15 compounds from PubChem BioAssay (NCATS).

The structures appear in SMILES notation. Inconclusive results are not listed. Activity calls are given as the source filed them. Unless noted, calls come from the whole dose curve; as a rule, active = well fitted inhibition curve with a large enough effect; inconclusive = small, poorly fitted or top-dose-only effect; inactive = flat fitted curve, though single readings scatter.

Assay [1] in a line: qHTS drug screen for cell cycle checkpoint inhibitors in PARPi-resistant BRCA-mutant ovarian cancer cell lines. (AID 1963452; calls by dose curve). The conditions noted are these: PEO1/OlaR viability, CellTiter-Glo luminescence, 96 h, stronger effect = lower value. A digest of the protocol:
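PEO1, PEO4 and PEO1/OlaR ovarian cancer cells, 600 per well, exposed 96 h at 37C to a dilution series. Viability read by CellTiter-Glo luminescence, normalized to DMSO and empty wells; activity summarized as Z-AUC.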
(In general: qHTS replaces the single test concentration by a dilution series.)

Assay [2] in a line: qHTS profiling for inhibitors of Plasmodium falciparum proliferation (AID 504749).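 For activity, negative = inhibition: 0% = DMSO vehicle and full inhibition = artemisinin control.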 Note: nearly all actives have a fitted effect of over 60% in size. Note: potency is the fitted concentration of half-maximal effect. The conditions noted are these: P. falciparum in erythrocytes, SYBR Green DNA, 72 h. In outline: (§1)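 Three-day growth assay of blood-stage parasites in erythrocytes (0.3% parasitemia, 2.5% hematocrit) at 37 C, 5% CO2, quantified by SYBR Green DNA staining after overnight detergent lysis.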
For assay [3], the system named is 3D7. The description is as above. The conditions noted are these: P. falciparum in erythrocytes, SYBR Green DNA, 72 h; series mostly up to 28.7 µM. A digest of the protocol: as §1
In assay [4] the test system is 7G8. Described as above. The conditions noted are these: P. falciparum in erythrocytes, SYBR Green DNA, 72 h; series mostly up to 28.7 µM. A digest of the protocol:
as §1

The subject of assay [5] is AA1029. The description is as above. The conditions noted are these: P. falciparum in erythrocytes, SYBR Green DNA, 72 h; series mostly up to 28.7 µM. A digest of the protocol:
as §1

Assay [6] has as its system AS120. Described as above. The conditions noted are these: P. falciparum in erythrocytes, SYBR Green DNA, 72 h; series mostly up to 28.7 µM. A digest of the protocol:
as §1

Assay [7] has as its system ATS189. The description is as above. The conditions noted are these: P. falciparum in erythrocytes, SYBR Green DNA, 72 h; series mostly up to 28.7 µM. A digest of the protocol: as §1
The subject of assay [8] is ATS95. Described as above. The conditions noted are these: P. falciparum in erythrocytes, SYBR Green DNA, 72 h; series mostly up to 28.7 µM. A digest of the protocol:
as §1

Assay [9] deals with C2A. Described as above. The conditions noted are these: P. falciparum in erythrocytes, SYBR Green DNA, 72 h; series mostly up to 28.7 µM. In outline:
as §1

The subject of assay [10] is CP185. The description is as above. The conditions noted are these: P. falciparum in erythrocytes, SYBR Green DNA, 72 h; series mostly up to 28.7 µM. In outline: as §1
Assay [11] deals with CP191. Described as above. The conditions noted are these: P. falciparum in erythrocytes, SYBR Green DNA, 72 h; series mostly up to 28.7 µM. A digest of the protocol: as §1
The nature of assay [12]: qHTS for identification of novel therapeutic agents for treatment of microphthalmiaassociated transcription factor (MiT) renal cell carcinoma (RCC) (AID 1963991; calls by dose curve; note: potency is the fitted concentration of half-maximal effect). The conditions noted are these: CellTiter-Glo, 48 h; for z-score: stronger effect = lower value. A digest of the protocol: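 Curves over 11 concentrations were fitted to CellTiter-Glo luminescence, scaled between empty wells (0%) and DMSO (100%) viability. Cells were UOK109, UOK124 and UOK145 TFE3-fusion RCC lines at 500/well, exposed 48 hours at 37 C.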

The mark [13] stands for this setting: measured here: PEO1 parental Z-AUC.
Setting [14] is: at 28.7 µM (top of the series), parasite line A.
The mark [15] stands for this setting: at 28.7 µM (top of the series), parasite line B.
[16] abbreviates: at 12.8 µM (top of the series), parasite line A.
Where [17] appears, read: at 12.8 µM (top of the series), parasite line B.
Where [18] appears, read: TFE3-RCC UOK109 viability, measured here: UOK109 Z-AUC.
The mark [19] stands for this setting: TFE3-RCC viability, measured here: UOK124 Z-AUC.
Setting [20] is: TFE3-RCC viability, measured here: UOK145 Z-AUC.

Take `C[C@@H]1CC[C@H]2[C@@H](C)C(=O)O[C@@H]3O[C@@]4(C)CC[C@@H]1[C@]32OO4`: the Z-AUC in assay [1] is 1.33 (inactive); in assay [1] (setting [13]) it was 0.931; in [1] (measured here: PEO4 Z-AUC), 1.15.

As for `C[C@H]1C(=O)O[C@@H]2CCN3CC=C(COC(=O)[C@](C)(O)[C@]1(C)O)[C@H]23`, the activity, negative = inhibition is -7.4% (inactive) in assay [2] (setting [14]) and -1.5% (inactive) in assay [2] (setting [15]). Moreover, the Potency result in [3], in assay [4], in assay [5], in assay [6], in assay [7] and in [8] was “inactive” throughout. Also, the Potency entry in [9], in [10] and in [11] was “inactive” in each case.

`COc1ccc(CN2CCNCC2)c(OC)c1OC`: the activity, negative = inhibition in assay [2] (setting [16]) is 8.69% (inactive); in assay [2] (setting [17]), 4.48% (inactive). The Potency entry in assay [3], in assay [4], in [5], in assay [6], in assay [7] and in [8] was “inactive” throughout. In addition, the Potency entry in assay [9], in assay [10] and in assay [11] was “inactive” throughout.

On to `C[C@@H]1C[C@@H]([C@H](O)CC2CC(=O)NC(=O)C2)C(=O)[C@@H](C)C1`, for which the Z-AUC in assay [1] is 0.13 (inactive); in assay [1] (setting [13]), -0.0615; in assay [1] (measured here: PEO4 Z-AUC) it was 0.0418. In addition, the Potency in assay [12] (TFE3-RCC UOK109 viability) is 0.0469 µM (active). The z-score in [12] (setting [18]) is -2.25; in assay [12] (setting [19]), -1.12; in assay [12] (setting [20]), -1.24.

Consider `COP(=S)(OC)Oc1ccc(Sc2ccc(OP(=S)(OC)OC)cc2)cc1`, for which the activity, negative = inhibition in assay [2] (setting [14]) is 7.58% (inactive); in assay [2] (setting [15]), 4.24% (inactive). The Potency result in assay [3], in [4], in assay [5], in assay [6], in [7] and in assay [8] was “inactive” throughout. In addition, the Potency result in assay [9], in assay [10] and in assay [11] was “inactive” in each case.

With `C[C@@H]1O[C@@H](O[C@@H]2C=C3CC[C@@H]4[C@H](CC[C@]5(C)[C@@H](c6ccc(=O)oc6)CC[C@]45O)[C@@]3(C)CC2)[C@H](O)[C@H](O)[C@H]1O`, the values for the Z-AUC in assay [1], in assay [1] (setting [13]) and in assay [1] (measured here: PEO4 Z-AUC) were -2.1 (inactive), -2.52 and -2.14, respectively.

For the compound `O=C(O)c1nn(Cc2ccc(Cl)cc2Cl)c2ccccc12`, the Z-AUC in [1] was 0.664 (inactive); in assay [1] (setting [13]), 0.662; in [1] (measured here: PEO4 Z-AUC) it was 0.605. For the same compound, the z-score is 0.154 in assay [12] (setting [18]), 0.856 in [12] (setting [19]) and -0.814 in [12] (setting [20]). For the same compound, the figures for the activity, negative = inhibition in [2] (setting [14]) and in assay [2] (setting [15]) were -9.19% (inactive) and -4.8% (inactive), respectively. Moreover, the Potency entry in assay [3], in [4], in assay [5], in assay [6], in assay [7] and in [8] was “inactive” in each case. Also, the Potency entry in assay [9], in assay [10] and in assay [11] was “inactive” each time.

With `C[N+]1(CCC(C(N)=O)(c2ccccc2)c2ccccc2)CCCCC1`, the activity, negative = inhibition in [2] (setting [14]) was -14.5% (inactive); in assay [2] (setting [15]), -9.8% (inactive). Further, the Potency entry in [3], in assay [4], in [5], in [6], in assay [7] and in assay [8] was “inactive” each time. The Potency result in [9], in assay [10] and in assay [11] was “inactive” in each case.

With `CN(C)C(=S)SSC(=S)N(C)C`, the Potency in assay [2] (parasite line A) is 2.51 µM (active); in assay [2] (parasite line B), 3.16 µM (active); in assay [3], 1.58 µM (active); in assay [4], 1.12 µM (active); in assay [5] it was 2.24 µM (active); in assay [6], 3.55 µM (active). In addition, the Potency in assay [7] was 4.47 µM (active); in assay [8] it was 3.16 µM (active); in [9] it was 3.16 µM (active); in assay [10], 2 µM (active); in [11], 3.16 µM (active).

`Cc1ncc2n1-c1ccc(Cl)cc1C(c1ccccc1F)=NC2`: the values for the activity, negative = inhibition in assay [2] (setting [14]) and in assay [2] (setting [15]) were 7.97% (inactive) and -15.6% (inactive), respectively. Moreover, the Potency entry in assay [3], in assay [4], in assay [5], in assay [6], in assay [7] and in [8] was “inactive” throughout. The Potency entry in assay [9], in assay [10] and in [11] was “inactive” each time.

`CC(C)C(Br)C(=O)NC(N)=O` (stereo unspecified): the activity, negative = inhibition in assay [2] (setting [14]) is 10.2% (inactive); in assay [2] (setting [15]), 11.6% (inactive). Also, the Potency entry in assay [3], in [4], in [5], in assay [6], in [7] and in assay [8] was “inactive” throughout. In addition, the Potency result in assay [9], in assay [10] and in assay [11] was “inactive” each time.

Consider `Oc1c(Br)cc(Br)cc1Br`, for which the results for the activity, negative = inhibition in assay [2] (setting [14]) and in [2] (setting [15]) were 0.526% (inactive) and -0.833% (inactive), respectively. Further, the Potency result in assay [3], in assay [4], in [5], in assay [6], in [7] and in assay [8] was “inactive” throughout. The Potency entry in assay [9], in [10] and in [11] was “inactive” throughout.

On to `NC(=O)CN1CCCC1=O`, for which the activity, negative = inhibition in [2] (setting [16]) was -0.277% (inactive); in assay [2] (setting [17]) it was 13.3% (inactive). For the same compound, the Potency result in [3], in assay [4], in assay [5], in assay [6], in assay [7] and in assay [8] was “inactive” throughout. Also, the Potency entry in assay [9], in assay [10] and in assay [11] was “inactive” each time.

As to `CCN(Cc1ccc(Cl)nc1)/C(=C/[N+](=O)[O-])NC`, the values for the activity, negative = inhibition in assay [2] (setting [14]) and in assay [2] (setting [15]) were 8.19% (inactive) and -9.95% (inactive), respectively. Also, the Potency result in [3], in assay [4], in assay [5], in assay [6], in [7] and in assay [8] was “inactive” each time. The Potency result in [9], in assay [10] and in [11] was “inactive” throughout.

With `Clc1ccc(CO/N=C(\Cn2ccnc2)c2ccc(Cl)cc2Cl)c(Cl)c1`, the Potency in assay [2] (parasite line A) was 3.55 µM (active); in assay [2] (parasite line B) it was 2.82 µM (active); in assay [3], 2.82 µM (active); in assay [4] it was 1.12 µM (active); in [5], 5.01 µM (active); in assay [6], 2.24 µM (active). In addition, the Potency is 3.98 µM (active) in [7]; 6.31 µM (active) in assay [8]; 10 µM (active) in assay [9]; 10 µM (active) in [10]; 3.98 µM (active) in assay [11].
